From PubChem BioAssay (EPA / NIEHS)
Inconclusive results are not listed. Activity calls are given as the source filed them. Rule for the calls, unless noted: active = hit-call score of the fitted dose curve at least 0.9, where 1 is the maximum; inactive = score below 0.9.

Tests used:
[1] = CCTE_Shafer_MEA_acute_spike_number: CCTE's Neural Acute Assay for Total Number of Spikes, Shafer Lab (AID 2284008)
How it was run: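 Using an adaptive detector set to 8x rms noise, spikes were counted in 40-min windows before and after compound addition (0.03-40 uM) to rat cortical networks at 37 C; the well-level change from baseline was analysed relative to DMSO.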

[2] = CCTE_Shafer_MEA_acute_burst_number: CCTE's Neural Acute Assay for Single-Electrode Bursts, Shafer Lab (AID 2284013)
How it was run: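 Primary rat cortical neurons on 16-electrode MEA wells, DIV 13 or 15, exposed to compound (0.03-40 uM; ≥3 wells); 40-min recordings at 37 C before and after treatment. Burst count expressed as percent change from baseline, DMSO as negative control.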

[3] = CCTE_Shafer_MEA_acute_burst_duration_mean: CCTE's Neural Acute Assay for Mean Burst Duration, Shafer Lab (AID 2284014);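 note: hits are decreases in mean burst duration relative to DMSO controls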
How it was run: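 Mean burst duration was compared between a 40 min baseline and a 40 min recording in the presence of compound (0.03-40 uM, 37 C), giving percent change per well. Cultures were rat cortical neurons at DIV 13 or 15; wells needed ≥10 active electrodes.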

[4] = CCTE_Shafer_MEA_acute_per_burst_spike_number_mean: CCTE's Neural Acute Assay for Average Number of Spikes Per Burst, Shafer Lab (AID 2284015);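 note: hits are decreases in mean spikes per burst versus baseline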
How it was run: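 Primary rat cortical neurons on 48-well MEA plates, treated on DIV 13 or 15 at 0.03-40 uM. Spontaneous activity recorded 40 min before and 40 min after compound at 37 C; percent change in mean spikes per single-electrode burst per well, fitted in the loss direction versus DMSO.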

[5] = CCTE_Shafer_MEA_acute_interburst_interval_mean: CCTE's Neural Acute Assay for Mean Interburst Interval, Shafer Lab (AID 2284016);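 note: percent change of mean interburst interval versus each well's own pre-dose baseline; curves fitted for decrease in interburst interval relative to DMSO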
How it was run: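 Primary rat cortical neurons on 16-electrode MEA wells were recorded 40 min at baseline on DIV 13 or 15, then 40 min after compound (0.03-40 uM), at 37 C. Value is percent change in mean interburst interval per well, DMSO as negative control.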

[6] = CCTE_Shafer_MEA_acute_burst_percentage_mean: CCTE's Neural Acute Assay for Percentage of Spikes in a Burst, Shafer Lab (AID 2284017)
How it was run: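 Primary rat cortical neurons on 16-electrode MEA wells; 40 min baseline recorded at DIV 13 or 15, then 40 min after compound (0.03-40 uM) at 37 C. Well-mean fraction of spikes in single-electrode bursts; percent change from baseline, DMSO as negative control.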

[7] = CCTE_Shafer_MEA_acute_burst_percentage_std: CCTE's Neural Acute Assay for Standard Deviation of Burst Percentage, Shafer Lab (AID 2284018);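 note: fitted in the negative direction so actives lower burst percentage SD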
How it was run: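 Value is percent change from baseline in the across-electrode SD of spikes-in-bursts percentage, wells with >/= 10 active electrodes. Acute 40-min exposure to 0.03-40 uM on DIV 13 or 15 rat cortical cultures, recorded at 37 C after 40-min baseline.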

[8] = CCTE_Shafer_MEA_acute_per_network_burst_spike_number_mean: CCTE's Neural Acute Assay for Average Number of Spikes in a Network Burst, Shafer Lab (AID 2284019)
How it was run: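 Percent change from baseline in mean spikes per network burst, spikes detected at 8x rms noise. Each compound at 0.03-40 uM in at least three wells of rat cortical cultures, recorded 40 min before and 40 min during exposure.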

[9] = CCTE_Shafer_MEA_acute_per_network_burst_spike_number_std: CCTE's Neural Acute Assay for Standard Deviation of Number of Spikes in a Network Burst, Shafer Lab (AID 2284020);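 note: fitted for decrease in spike-number SD versus DMSO so actives lower it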
How it was run: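 Endpoint: percent change from 40 min baseline in standard deviation of spikes per network burst, after 40 min compound exposure (0.03-40 uM, 37 C). Cortical rat neurons on MEA at DIV 13 or 15; spikes detected at 8x rms noise, 300-5000 Hz band-pass.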

[10] = CCTE_Shafer_MEA_acute_per_network_burst_electrodes_number_mean: CCTE's Neural Acute Assay for Mean Number of Electrodes in a Network Burst, Shafer Lab (AID 2284021);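 note: curves fitted for decreases only so hits reduce electrodes per burst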
How it was run: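 Percent change from baseline in average electrode count per network burst, rat cortical cultures on 48-well MEAs; 40-min recordings each side of exposure, DIV 13 or 15; threshold 8x rms noise; DMSO as negative control.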

[11] = CCTE_Shafer_MEA_acute_network_burst_percentage: CCTE's Neural Acute Assay for Percentage of Network Bursts, Shafer Lab (AID 2284022);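 note: curves fitted for loss so actives lower network burst percentage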
How it was run: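 On DIV 13 or 15, at least three wells of rat cortical neurons per compound are dosed at 0.03-40 uM. Spontaneous firing is detected at 8x rms noise for 40 min before and after dosing at 37 C. The percent change in network-burst spike share is reported.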

[12] = CCTE_Shafer_MEA_acute_cross_correlation_area: CCTE's Neural Acute Assay for Area of Cross Correlation, Shafer Lab (AID 2284024);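 note: area under pooled inter-electrode spike cross-correlation near zero lag as percent change from own baseline; curves fitted for loss of cross-correlation area so actives lower synchrony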
How it was run: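 Extracellular recordings from cultured rat cortical neurons measure network synchrony as cross-correlation area; each well's post-compound value (0.03-40 uM, 40 min) is compared with its own 40 min baseline to give percent change.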

[13] = CCTE_Shafer_MEA_acute_cross_correlation_HWHM: CCTE's Neural Acute Assay for Cross Correlation at Half Width at Half Maximum, Shafer Lab (AID 2284026);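 note: spontaneous network firing of rat primary cortical neurons on multiwell microelectrode arrays; percent change per well from pre-dose baseline in spike cross-correlogram half width; hits are a decrease in cross-correlogram half width relative to DMSO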
How it was run: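 Percent change in cross-correlogram half width at half maximum, narrower meaning more synchrony, was derived per well from paired 40-min recordings before and during exposure to 0.03-40 uM compound in rat cortical cultures at 37 C.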

[14] = CCTE_Shafer_MEA_acute_synchrony_index: CCTE's Neural Acute Assay for Synchrony, Shafer Lab (AID 2284027);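 note: network synchrony index of spontaneous spiking in primary rat cortical neurons on MEAs; fitted for loss of signal so actives lower synchrony relative to DMSO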
How it was run: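 Plates equilibrated 20 min at 37 C, baseline recorded 40 min, compound (0.03-40 uM) added, then 40 min more recorded. Cells: primary rat cortical neurons, DIV 13 or 15. Per-well synchrony index change analysed in negative direction against DMSO.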

[15] = CCTE_Shafer_MEA_dev_firing_rate_mean: CCTE's Neural Network Formation Assay for Mean Firing Rate, Shafer Lab (AID 2284031)
How it was run: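 Steps: seed rat cortical cells (1.5 x 10^5/well) with laminin on PEI-coated MEA; dose day 0; record DIV 5/7/9/12, full media and compound exchange after DIV 5 and 9 recordings; compute well-mean firing rate AUC.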

[16] = CCTE_Shafer_MEA_dev_per_burst_spike_percent: CCTE's Neural Network Formation Assay for Percent of Spikes in a Burst, Shafer Lab (AID 2284032)
How it was run: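 Value is trapezoidal AUC over recordings on days 5, 7, 9 and 12 of the well-mean fraction of spikes falling in single-electrode bursts; rat cortical cultures exposed continuously from plating, treatment renewed DIV 5 and 9, fitted downward against DMSO.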

[17] = CCTE_Shafer_MEA_dev_active_electrodes_number: CCTE's Neural Network Formation Assay for Number of Active Electrodes, Shafer Lab (AID 2284040; active = hit-call score of the fitted dose curve at least 0.9, where 1 is the maximum)
How it was run: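 Counts electrodes per well firing at least 5 spikes/min, recorded on days 5, 7, 9 and 12 in rat cortical cultures dosed continuously from plating (treatment refreshed DIV 5, 9). Value is the area under the curve over recordings, fitted downward relative to DMSO.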

[18] = CCTE_Shafer_MEA_dev_burst_rate: CCTE's Neural Network Formation Assay for Burst Rate, Shafer Lab (AID 2284042)
How it was run: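 Rat primary cortical cultures on PEI/laminin MEA; compound from plating, re-dosed at DIV 5, 9 media change. Single-electrode bursts/recording length, well mean of active electrodes; AUC over DIV 5–12 recordings; loss-of-signal vs DMSO.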

[19] = CCTE_Shafer_MEA_dev_per_burst_interspike_interval: CCTE's Neural Network Formation Assay for Burst Interspike Interval, Shafer Lab (AID 2284044)
How it was run: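 Spontaneous activity of maturing rat cortical networks is recorded on DIV 5, 7, 9 and 12 under chronic compound exposure beginning at plating. Endpoint: burst interspike interval well-mean, collapsed into trapezoidal AUC and fitted in the negative direction relative to DMSO.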

[20] = CCTE_Shafer_MEA_dev_burst_duration_mean: CCTE's Neural Network Formation Assay for Mean Burst Duration, Shafer Lab (AID 2284045)
How it was run: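 Mean single-electrode burst duration (first to last spike), averaged over bursting electrodes per well, then integrated as area-under-curve across recordings at days 5, 7, 9 and 12. Rat cortical cultures on MEAs, compound present from plating, refreshed at feeds.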

[21] = CCTE_Shafer_MEA_dev_interburst_interval_mean: CCTE's Neural Network Formation Assay for Mean Interburst Interval, Shafer Lab (AID 2284046);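 note: well-mean interburst interval of bursting electrodes as AUC over four recording days; curve fitted for decrease in interburst interval relative to DMSO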
How it was run: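 Rat cortical neurons, 1.5 x 10^5 cells/well, 48-well MEA; compound from day 0 through DIV 12, media and treatment renewed DIV 5/9. Recordings DIV 5, 7, 9, 12; well-mean interburst interval → trapezoidal AUC, loss direction vs DMSO.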

[22] = CCTE_Shafer_MEA_dev_inter_network_spike_interval_mean: CCTE's Neural Network Formation Assay for Mean Inter-network Spike Interval, Shafer Lab (AID 2284047)
How it was run: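 Primary rat cortical neurons on PEI-coated 48-well MEAs (16 electrodes/well) were exposed from plating day 0 to DIV 12, with dosing renewed at DIV 5 and 9. Recordings at DIV 5, 7, 9, 12 were collapsed by trapezoidal AUC, loss-of-signal fit vs DMSO.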

[23] = CCTE_Shafer_MEA_dev_network_spike_peak: CCTE's Neural Network Formation Assay for Mean Number of Electrodes in Network Spike, Shafer Lab (AID 2284049)
How it was run: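 Rat cortical primary culture, 1.5 x 10^5 cells/well, 48-well MEA (16 electrodes/well). Dosing day 0 through DIV 12, full media/compound exchange DIV 5, 9. AxIS adaptive spike detection; AUC over days 5/7/9/12; loss-of-signal vs DMSO.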

[24] = CCTE_Shafer_MEA_dev_spike_duration_mean: CCTE's Neural Network Formation Assay for Mean Spike Duration, Shafer Lab (AID 2284051);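 note: mean network spike duration pooled as area under curve over DIV 5 to 12 recordings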
How it was run: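 Rat cortical primary cultures, 48-well MEA (16 electrodes/well); compound from plating, renewed DIV 5, 9. Network spike duration (AxIS adaptive detector) recorded DIV 5/7/9/12, combined as trapezoidal AUC; loss direction vs DMSO.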

Measured: AC50

C#CCN(C)[C@H](C)Cc1ccccc1
active: [3] 8.86 µM | [5] 15 µM
inactive: all other assays above
